This passage reports Potency, outcome and activity change, negative = cytotoxicity results from PubChem BioAssay (NCATS).

The test system of one test is HEK293T. As to the kind of experiment: qHTS assay to identify novel small-molecules to repurpose for Merkel cell carcinoma treatment (AID 1296009). Note: nearly all actives have a fitted effect of over 60% in size. To be noted: MCC and control cell lines, CellTiter-Glo viability, 72 h; series mostly up to 44.8 µM. In a few lines: (§1)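 Luminescence from CellTiter-Glo, read 10 min after addition at room temperature, reported viability following a 72 hr, 37 degree celsius treatment with NPC or MIPE compounds in titration; values normalized to plate controls.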
(Quantitative high-throughput screening tests each substance at several concentrations.)

A further test has as its system C33A. Briefly: Primary qHTS to identify gynecologic anti-cancer compounds using libraries of approved drugs and bioactive compounds (AID 1345084). Note: % is set by controls: 0 for no effect and ±100 for the full control effect; nearly all actives have a fitted effect of over 55% in size. To be noted: Gynecologic cancer cell panel viability, ATPlite luminescence, 48 h; series mostly up to 57.5 µM. In short, it runs like this:
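Measured: luminescence after ATPlite addition (15 min, RT). Exposure: 48 h, 37 C, 5% CO2.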

The test system of a further test is NIH3T3. As to the kind of experiment: qHTS assay to identify novel small-molecules to repurpose for Merkel cell carcinoma treatment (AID 1296009). Note: nearly all actives have a fitted effect of over 60% in size. The following applies: MCC and control cell lines, CellTiter-Glo viability, 72 h; at 44.8 µM (top of the series) unless noted. In short, it runs like this:
as §1

Inconclusive results are not listed. Values without a mark were called inactive. Active and inactive are the calls of the source. Calls come from the whole dose curve; as a rule, active = well fitted curve in the direction sought with a large enough effect; inconclusive = small, poorly fitted or top-dose-only effect, or another doubt; inactive = no such curve, though single readings can be large; an effect the other way counts as inactive or inconclusive.

As to `c1nc(NC2CCCCCC2)c2cc(CNC[C@H]3CCCO3)sc2n1`, the Potency result with HEK293T and with C33A was “inactive” in each case.
Take `C=CCc1ccc(O[C@@H]2O[C@H](CO[C@@H]3O[C@@H](C)[C@H](O)[C@@H](O)[C@H]3O)[C@@H](O)[C@H](O)[C@H]2O)cc1`: the Potency entry with HEK293T and in the test with C33A was “inactive” throughout. Further, the outcome with NIH3T3 was “inactive [at 17.4 µM]”.
On to `CC(C(=O)O)C1CCC2(C)C3C(=O)C=C4C(CCC(=O)C4(C)C)C3(C)CCC12C` (stereo not given), for which the Potency entry in the test on HEK293T and in the test on C33A was “inactive” throughout. In the test with NIH3T3, the outcome is “inactive [at 17.4 µM]”.
In the case of `COC1CC(OC2CCC3(C)C(=CCC4C3CCC3(C)C(C(C)O)CCC43O)C2)OC(C)C1OC1OC(C)C(OC2OC(COC3OC(COC4OC(CO)C(O)C(O)C4O)C(O)C(O)C3O)C(O)C(O)C2O)C(OC)C1O` (stereo not given), the outcome with HEK293T and in the test with NIH3T3 was “inactive [at 9.27 µM]” each time. In addition, the activity change, negative = cytotoxicity with C33A is 3.94% [at 11.6 µM].
For `CC1(C)C(=O)C(C)(C)c2cc(C(=O)Nc3ccc(C(=O)O)cc3)ccc21`, the Potency entry in the test on HEK293T and with C33A was “inactive” each time. Also, the call in the test with NIH3T3 was inactive.
Take `Cn1c(=O)c2nc(/C=C/c3cccc(Cl)c3)n(C)c2n(C)c1=O`: the Potency result with HEK293T and with C33A was “inactive” each time.
Take `O=C(O)c1cnn(-c2nc3cc(OC(F)(F)F)c(Cl)cc3[nH]2)c1`: the Potency entry in the test with HEK293T and with C33A was “inactive” in each case. Also, in the test on NIH3T3, the call was inactive.
As for `COC(=O)C12C(=O)C(C)=C(O)C1(C)C(C)=CC1C34CCC(OC3=O)C(C)(C)C4CCC12C` (stereo not given), the Potency entry in the test with HEK293T and in the test on C33A was “inactive” each time. In the test on NIH3T3, the outcome is “inactive [at 17.4 µM]”.
On to `CC1=CC(=O)C2C(C)(C)CC(O)CC2(C)C1CO` (stereo not given), for which the Potency result in the test on HEK293T and in the test on C33A was “inactive” each time.
`C[C@@H]1O[C@@H](O[C@H]2[C@H](O)[C@@H](O)[C@H](OC[C@H]3O[C@@H](OC(=O)[C@]45CCC(C)(C)C[C@H]4C4=CCC6[C@@]7(C)C[C@H](O)[C@H](O[C@@H]8O[C@H](CO)[C@@H](O)[C@H](O)[C@H]8O)[C@@](C)(C(=O)O)C7CC[C@@]6(C)[C@]4(C)CC5)[C@H](O[C@@H]4O[C@H](CO)[C@@H](O)[C@H](O)[C@H]4O)[C@@H](O)[C@@H]3O)O[C@@H]2CO)[C@H](O)[C@H](O)[C@H]1O` (stereo not given in full): the outcome in the test with HEK293T was “inactive [at 9.27 µM]”. The activity change, negative = cytotoxicity in the test on C33A was 4.28% [at 6.55 µM].
On to `CC1(C)CC[C@]2(C(=O)O)CC[C@]3(C)C(=CCC4[C@@]5(C)CC[C@H](O[C@@H]6O[C@H](C(=O)O)[C@@H](O)[C@H](O)[C@H]6O)C(C)(CO)C5CC[C@]43C)C2C1` (stereo not given in full), for which the Potency result in the test with HEK293T and in the test with C33A was “inactive” in each case.
Take `CCNC(=O)[C@H]1O[C@H](n2cnc3c(NCC(c4ccccc4)c4ccccc4)nc(C(=O)NCCNC(=O)NC4CCN(c5ccccn5)CC4)nc32)[C@H](O)[C@@H]1O`: the Potency entry in the test on HEK293T and with C33A was “inactive” each time.
As for `COc1cc(C(=O)OC[C@H]2O[C@H](O[C@@]3(CO)O[C@@H](CO)[C@H](O)[C@H]3O)[C@H](O)[C@@H](O)[C@@H]2O)ccc1O`, the Potency entry in the test with HEK293T and in the test on C33A was “inactive” in each case.
As for `O=C(O)c1n[nH]c2c1C[C@H]1C[C@@H]21`, the Potency result in the test on HEK293T and in the test with C33A was “inactive” throughout.
As to `C=C1C(=O)O[C@H]2[C@H]1[C@@H](OC(=O)C(C)CO)C[C@@]1(C)[C@H](O)CCC(=O)[C@H]21` (stereo not given in full), the Potency entry in the test on HEK293T and in the test on C33A was “inactive” each time.
In the case of `C[C@@H]1O[C@@H](O[C@H]2[C@H](O[C@H]3CC[C@@]4(C)C(CC[C@]5(C)C4CC=C4C6CC(C)(C)CC[C@]6(C(=O)O[C@@H]6O[C@H](CO[C@@H]7O[C@H](CO)[C@@H](O[C@@H]8O[C@@H](C)[C@H](O)[C@@H](O)[C@H]8O)[C@H](O)[C@H]7O)[C@@H](O)[C@H](O)[C@H]6O)CC[C@]45C)[C@]3(C)CO)OC[C@H](O)[C@@H]2O)[C@H](O)[C@H](O)[C@H]1O` (stereo not given in full), in the test with HEK293T, the outcome is “inactive [at 9.27 µM]”. For the same compound, the activity change, negative = cytotoxicity with C33A is -8.84% [at 6.55 µM].
For the compound `CC(C)C(=O)c1cn(CC(=O)COc2ccc(Oc3ccccc3)cc2)c2ccc(C(=O)O)cc12`, the Potency result in the test on HEK293T and with C33A was “inactive” each time.
Consider `CC(C)CC1(C(=O)OCc2ccc(O[C@@H]3O[C@H](CO)[C@@H](O)[C@H](O)[C@H]3O)cc2)CC(=O)OC(C(=O)O)CC(=O)OCC2OC(O1)C(OC(=O)/C=C/c1ccc(O)cc1)C(O)C2O` (stereo not given in full), for which the outcome with HEK293T and in the test with NIH3T3 was “inactive [at 9.27 µM]” each time. In addition, the activity change, negative = cytotoxicity in the test on C33A was -0.106% [at 11.6 µM].
For the compound `C/C=C(\C)C(=O)O[C@H]1[C@@H](O[C@]2(COC(=O)CC(C)C)O[C@H](COC(=O)C(C)C)[C@@H](OC(C)=O)[C@@H]2O)O[C@H](COC(C)=O)[C@@H](O)[C@@H]1O`, the Potency result in the test with HEK293T and with C33A was “inactive” throughout.
As for `C/C=C(/C)C(=O)O[C@H]1C=C(C)C[C@H](OC(=O)c2ccc(O)cc2)C2[C@](O)(C(C)C)CC[C@@]21C` (stereo not given in full), the Potency result with HEK293T and in the test with C33A was “inactive” throughout.
As for `C[C@@H]1O[C@@H](O[C@H]2[C@H](O[C@H]3CO[C@@H](O[C@H]4CC[C@@]5(C)C(CC[C@]6(C)C5CC[C@]57OC[C@@]8(CC[C@](C)(CO)CC85)[C@H](O)C[C@]76C)C4(C)C)[C@H](O[C@@H]4O[C@H](CO)[C@@H](O)[C@H](O)[C@H]4O)[C@H]3O)O[C@H](CO)[C@@H](O)[C@@H]2O)[C@H](O)[C@H](O)[C@H]1O` (stereo not given in full), the outcome with HEK293T is “inactive [at 9.27 µM]”. Also, the activity change, negative = cytotoxicity with C33A was -5.68% [at 11.6 µM].
Take `CCn1cc(C2=NOC(C(=O)Nc3c(C)n(C)n(-c4ccccc4)c3=O)C2)c(C)n1` (stereo not given): the Potency result in the test on HEK293T and in the test with C33A was “inactive” throughout.
As to `COC1=Cc2c(nc3n(c2=O)C(C)C(=O)NC3(O)C(C)C)OC=C1` (stereo not given), the Potency result with HEK293T and in the test with C33A was “inactive” throughout.
Take `CC[C@H](C)/C=C(C)/C=C/C(=O)Cc1cc(O)c(C)c(O)c1C=O`: the Potency entry in the test with HEK293T and in the test on C33A was “inactive” throughout.
